Laboratory results reported in PubChem BioAssay (NCI).
The panel holds about 79,000 compounds, 15% with a hit somewhere; the sample as a whole holds those more often. Activity calls are given as the source filed them. No stated cut-off is given here; in the data, active means growth inhibition above about 70%; inactive means the rest.

Assays:
[1] = NCI Yeast Anticancer Drug Screen. Data for the rad52 strain (AID 147);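 further: 0% = growth of vehicle-treated control cultures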; details: S. cerevisiae rad52 mutant growth inhibition, hits give high values
How it was run: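 The repair-mutant yeast strain was incubated with compounds, then growth was read and inhibition derived relative to vehicle.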

[2] = NCI Yeast Anticancer Drug Screen. Data for the wt1 strain (AID 149);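 further: 0% = growth of vehicle-treated wt1 cultures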; details: S. cerevisiae wt1 strain (SPY 50644) growth inhibition, hits give high values
How it was run: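 wt1 yeast, compound-treated; % growth inhibition vs vehicle control.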

[3] = NCI Yeast Anticancer Drug Screen. Data for the rad50EPP+ strain (AID 151);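 further: 0% = growth of vehicle-treated control cultures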; details: S. cerevisiae rad50 mutant strain, hits give high values
How it was run: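 Vehicle-normalised growth inhibition; rad50EPP+ yeast strain, altered in DNA damage repair, compound-treated.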

[4] = NCI Yeast Anticancer Drug Screen. Data for the mgt1 strain (AID 153); details: S. cerevisiae mgt1 mutant growth inhibition, hits give high values
How it was run: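 Vehicle-normalized growth inhibition is determined in mgt1 yeast, a strain selected for a defined alteration in DNA repair or cell cycle control.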

[5] = NCI Yeast Anticancer Drug Screen. Data for the mec2-1 strain (AID 157); details: S. cerevisiae mec2-1 strain, hits give high values
How it was run: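 Mutant yeast (mec2-1) grown with compound; growth inhibition relative to vehicle control reported.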

[6] = NCI Yeast Anticancer Drug Screen. Data for the rad14 strain (AID 159);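 further: 0% = growth of vehicle-treated control cultures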; details: S. cerevisiae rad14 strain growth inhibition, hits give high values
How it was run: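 Test compounds were applied to a repair-deficient yeast strain. Its growth was then compared with that of cultures given vehicle alone, and inhibition was expressed relative to those controls.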

[7] = NCI Yeast Anticancer Drug Screen. Data for the CLN2oe strain (AID 163);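 further: 0% = growth of vehicle-only control cultures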; details: S. cerevisiae CLN2oe strain, hits give high values
How it was run: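 Compounds are applied to yeast harbouring a defined cell-cycle control change; reduced growth compared with vehicle-treated controls gives the value.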

[8] = NCI Yeast Anticancer Drug Screen. Data for the cln2 rad14 strain (AID 165);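 further: 0% = growth equal to vehicle treated cultures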; details: S. cerevisiae cln2 rad14 strain, hits give high values
How it was run: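 Readout is yeast growth inhibition versus vehicle-treated controls, using a strain with cln2 and rad14 alterations exposed to compound.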

[9] = NCI Yeast Anticancer Drug Screen. Data for the bub3 strain (AID 167); details: S. cerevisiae bub3 mutant strain, hits give high values
How it was run: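 Yeast carrying a defined mutation is treated with each compound, and growth is compared with that of vehicle-exposed cells to give inhibition.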

[10] = NCI Yeast Anticancer Drug Screen. Data for the wt2 strain (AID 169);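 further: 0% = growth of vehicle-treated yeast cultures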; details: S. cerevisiae wt2 strain growth inhibition, hits give high values
How it was run: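 Against vehicle-treated controls, the growth of yeast exposed to each compound was compared, and the inhibition was recorded.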

[11] = NCI Yeast Anticancer Drug Screen. Data for the mlh1 strain (AID 171);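 further: 0% = growth of vehicle-treated control cultures of the same strain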; details: S. cerevisiae mlh1 strain growth inhibition, hits give high values
How it was run: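 Measured: yeast growth. Reference: vehicle-treated controls. Organism: strain with a defined alteration affecting DNA damage repair or cell cycle control, treated with compound.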

[12] = NCI Yeast Anticancer Drug Screen. Data for the sgs1 strain (AID 173);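 further: 0% = growth of vehicle-only control cultures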; details: S. cerevisiae sgs1 mutant, hits give high values
How it was run: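 Each compound was added to cultures of the altered yeast strain. Growth was recorded, and inhibition was derived by comparison with vehicle controls.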

[13] = NCI Yeast Anticancer Drug Screen. Data for the mlh1 rad18 strain (AID 175); details: S. cerevisiae mlh1 rad18 strain growth inhibition, hits give high values
How it was run: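 Genetically defined yeast (DNA repair-deficient) exposed to compounds; growth inhibition determined relative to vehicle.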

[14] = NCI Yeast Anticancer Drug Screen. Data for the rad18 strain (AID 177); details: S. cerevisiae rad18 mutant growth inhibition, hits give high values
How it was run: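 Vehicle-treated cultures served as the baseline for scoring compound-induced growth inhibition in DNA-repair-mutant yeast.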

[15] = NCI Yeast Anticancer Drug Screen. Data for the rad50 strain (AID 155);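 further: 0% = growth of vehicle-only cultures of the same strain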; details: S. cerevisiae rad50 strain growth inhibition, hits give high values
How it was run: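 Genetically altered yeast (DNA repair pathway); compound treatment; growth inhibition vs vehicle ctrl.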

[16] = at 5.0 µM (retest, dose inferred, filed as 0.5)
[17] = at 50.0 µM (retest, dose inferred, filed as 5.0)

Measured: growth inhibition

O=C1C(/C=C/c2ccc(Cl)cc2)=NNC2N1N=C1NC(=O)C3(NN12)c1ccccc1-c1ccccc13 (configuration not stated)
active: [5]; at 50.0 µM 76.2% | [9]; at 50.0 µM 87.2% | [13]; at 50.0 µM 87.7%
inactive: [1]; at 1.2 µM -2% | [1]; at 3.7 µM -2% | [1]; at 11.0 µM -1% | [1]; at 33.0 µM -3% | [1]; at 100.0 µM 10% | [2]; at 1.2 µM 1% | [2]; at 3.7 µM 2% | [2]; at 11.0 µM 1% | [2]; at 33.0 µM 2% | [2]; at 100.0 µM 6% | [3]; at 1.2 µM -1% | [3]; at 3.7 µM -3% | [3]; at 11.0 µM 1% | [3]; at 33.0 µM 0% | [3]; at 100.0 µM 10% | [4]; at 1.2 µM -2% | [4]; at 3.7 µM -2% | [4]; at 11.0 µM -2% | [4]; at 33.0 µM -13% | [4]; at 100.0 µM 4% | [5]; at 1.2 µM 0% | [5]; at 3.7 µM 1% | [5]; [16] -10% | [5]; at 11.0 µM 0% | [5]; at 33.0 µM 5% | [5]; [17] 25% | [5]; at 100.0 µM 9% | [6]; at 1.2 µM -1% | [6]; at 3.7 µM -2% | [6]; at 11.0 µM -1% | [6]; at 33.0 µM 0% | [6]; at 100.0 µM 5% | [7]; at 1.2 µM -3% | [7]; at 3.7 µM -3% | [7]; at 11.0 µM 1% | [7]; at 33.0 µM 9% | [7]; at 100.0 µM 14% | [8]; [16] 18% | [8]; [17] 32% | [8]; at 50.0 µM 62.9% | [9]; at 1.2 µM -2% | [9]; at 3.7 µM 1% | [9]; [16] -19% | [9]; at 11.0 µM 0% | [9]; at 33.0 µM -2% | [9]; [17] -12% | [9]; at 100.0 µM 1% | [10]; at 1.2 µM -2% | [10]; at 3.7 µM -2% | [10]; at 11.0 µM -2% | [10]; at 33.0 µM 1% | [10]; at 100.0 µM 4% | [11]; at 1.2 µM 0% | [11]; at 3.7 µM 0% | [11]; at 11.0 µM 1% | [11]; at 33.0 µM 2% | [11]; at 100.0 µM 4% | [12]; at 1.2 µM -1% | [12]; at 3.7 µM 0% | [12]; at 11.0 µM -1% | [12]; at 33.0 µM 1% | [12]; at 100.0 µM 3% | [13]; [16] -34% | [13]; [17] 62% | [14]; at 1.2 µM -3% | [14]; at 3.7 µM -1% | [14]; at 11.0 µM -1% | [14]; at 33.0 µM 0% | [14]; at 100.0 µM 17%

CN(C)CC(CN(C)C)C(=O)/C=C/c1ccc(Cl)cc1Cl
active: [1]; at 33.0 µM 98% | [1]; at 100.0 µM 97% | [2]; at 33.0 µM 98% | [2]; at 100.0 µM 98% | [3]; at 33.0 µM 98% | [3]; at 100.0 µM 98% | [15]; [16] 93% | [15]; at 33.0 µM 98% | [15]; [17] 98% | [15]; at 100.0 µM 97% | [5]; at 33.0 µM 98% | [5]; [17] 99% | [5]; at 100.0 µM 98% | [6]; at 33.0 µM 99% | [6]; at 100.0 µM 97% | [7]; at 33.0 µM 98% | [7]; at 100.0 µM 97% | [8]; [17] 98% | [9]; at 33.0 µM 98% | [9]; [17] 98% | [9]; at 50.0 µM 99% | [9]; at 100.0 µM 97% | [10]; at 33.0 µM 98% | [10]; at 100.0 µM 98% | [11]; at 33.0 µM 99% | [11]; at 100.0 µM 98% | [13]; [17] 99% | [14]; at 33.0 µM 98% | [14]; at 100.0 µM 97%
inactive: [1]; at 1.2 µM 0% | [1]; at 3.7 µM -1% | [1]; at 11.0 µM 14% | [2]; at 1.2 µM -1% | [2]; at 3.7 µM -2% | [2]; at 11.0 µM -6% | [3]; at 1.2 µM -2% | [3]; at 3.7 µM -2% | [3]; at 11.0 µM 6% | [15]; at 1.2 µM -1% | [15]; at 3.7 µM 0% | [15]; at 11.0 µM 13% | [15]; at 50.0 µM 54.5% | [5]; at 1.2 µM -3% | [5]; at 3.7 µM -4% | [5]; [16] 13% | [5]; at 11.0 µM 6% | [5]; at 50.0 µM 42.2% | [6]; at 1.2 µM -2% | [6]; at 3.7 µM -2% | [6]; at 11.0 µM 17% | [7]; at 1.2 µM -1% | [7]; at 3.7 µM -3% | [7]; at 11.0 µM -1% | [8]; [16] 0% | [8]; at 50.0 µM 43.8% | [9]; at 1.2 µM -3% | [9]; at 3.7 µM -4% | [9]; [16] -10% | [9]; at 11.0 µM -3% | [10]; at 1.2 µM -2% | [10]; at 3.7 µM -5% | [10]; at 11.0 µM 2% | [11]; at 1.2 µM -3% | [11]; at 3.7 µM -5% | [11]; at 11.0 µM 10% | [13]; [16] 6% | [13]; at 50.0 µM 45% | [14]; at 1.2 µM -4% | [14]; at 3.7 µM -3% | [14]; at 11.0 µM 14%
